For twelve sequences, binding signal results are on record in PMC5700166.

Changes are numbered by the printed parent chain.

What all share (assay): protein-binding microarray (PBM); PBM: ~300 nM protein, 6 mM HEPES pH 7.8, 80 mM KCl, 0.5 mM EDTA, 0.5 mM EGTA, 6% glycerol, 35 ng/ul poly-dIdC, 1% milk, 1 h, room temperature; Ap Aiptasia and Nv Nematostella (sea anemones) / Co Capsaspora / Aq Amphimedon (sponge) / Dm Drosophila / Hu human; RHD is the Rel homology domain; high values mean tight binding
Holding throughout (conditions): dsDNA, one strand shown

One experiment has as its target T1, GST-Ap-NF-kB RHD (Exaiptasia pallida (Aiptasia), UniProt A0A913YAJ5 2-422).
T1 sequence: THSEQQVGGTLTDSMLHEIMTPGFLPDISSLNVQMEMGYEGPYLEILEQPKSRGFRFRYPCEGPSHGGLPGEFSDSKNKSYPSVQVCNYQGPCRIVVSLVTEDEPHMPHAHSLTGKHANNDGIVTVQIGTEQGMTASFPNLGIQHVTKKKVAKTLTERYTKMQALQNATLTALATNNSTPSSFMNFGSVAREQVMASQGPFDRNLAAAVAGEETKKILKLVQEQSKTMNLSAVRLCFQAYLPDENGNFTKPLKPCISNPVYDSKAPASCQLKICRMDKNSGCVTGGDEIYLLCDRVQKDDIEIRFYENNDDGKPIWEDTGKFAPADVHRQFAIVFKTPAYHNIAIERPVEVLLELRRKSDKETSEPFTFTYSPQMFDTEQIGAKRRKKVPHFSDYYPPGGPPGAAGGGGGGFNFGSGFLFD

Experiment [1] concerns the target T2, GST-Nv-NF-kB (Cys allele) (Nematostella vectensis, UniProt E5G601 2-411).
T2 sequence: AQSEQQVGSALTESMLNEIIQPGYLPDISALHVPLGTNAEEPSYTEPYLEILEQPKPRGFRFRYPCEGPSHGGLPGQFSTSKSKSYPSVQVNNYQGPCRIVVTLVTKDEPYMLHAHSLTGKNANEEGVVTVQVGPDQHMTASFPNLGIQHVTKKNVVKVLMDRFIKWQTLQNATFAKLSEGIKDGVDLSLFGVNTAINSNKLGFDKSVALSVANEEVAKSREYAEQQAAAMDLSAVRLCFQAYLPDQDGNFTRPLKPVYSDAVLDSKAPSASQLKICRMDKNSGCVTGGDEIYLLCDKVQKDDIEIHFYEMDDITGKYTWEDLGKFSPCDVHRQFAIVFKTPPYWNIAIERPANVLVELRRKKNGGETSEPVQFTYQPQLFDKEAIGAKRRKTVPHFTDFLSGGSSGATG

For experiment [2], the target named is T3, GST-Nv-NF-kB (Ser allele) (Nematostella vectensis, UniProt A7UNT2 2-411).
T3 sequence: T2 sequence with Q21R, C66S, S207N, E215Q, V217A, E225K, A268E, D399E

The target of the next experiment is T4, GST-Co-NF-kB (Capsaspora owczarzaki, UniProt F1ARL5 200-546).
T4 sequence: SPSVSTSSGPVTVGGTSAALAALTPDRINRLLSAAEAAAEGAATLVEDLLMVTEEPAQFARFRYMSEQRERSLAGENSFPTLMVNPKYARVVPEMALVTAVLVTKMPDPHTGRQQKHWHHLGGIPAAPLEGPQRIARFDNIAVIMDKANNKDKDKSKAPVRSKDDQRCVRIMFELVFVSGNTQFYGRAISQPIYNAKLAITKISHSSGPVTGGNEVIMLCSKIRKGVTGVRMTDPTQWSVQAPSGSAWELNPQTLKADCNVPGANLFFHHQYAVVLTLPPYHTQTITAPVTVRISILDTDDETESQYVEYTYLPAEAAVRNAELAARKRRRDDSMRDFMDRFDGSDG

A further experiment addresses T5, GST-Dm-Relish (Drosophila melanogaster, UniProt Q94527 99-473).
T5 sequence: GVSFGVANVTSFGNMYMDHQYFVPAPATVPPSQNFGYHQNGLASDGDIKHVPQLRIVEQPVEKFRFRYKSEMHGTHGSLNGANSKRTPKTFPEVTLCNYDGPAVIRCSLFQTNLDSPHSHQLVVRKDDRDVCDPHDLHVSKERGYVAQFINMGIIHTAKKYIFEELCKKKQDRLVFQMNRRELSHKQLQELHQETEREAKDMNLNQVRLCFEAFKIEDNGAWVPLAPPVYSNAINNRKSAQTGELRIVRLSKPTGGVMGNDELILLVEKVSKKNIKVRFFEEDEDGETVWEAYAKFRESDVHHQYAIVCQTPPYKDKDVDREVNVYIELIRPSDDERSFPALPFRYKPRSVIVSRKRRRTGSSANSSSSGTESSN

The target in the next experiment is T6, GST-Aq-NF-kB (Amphimedon queenslandica, UniProt A9Y5G7 2-389).
T6 sequence: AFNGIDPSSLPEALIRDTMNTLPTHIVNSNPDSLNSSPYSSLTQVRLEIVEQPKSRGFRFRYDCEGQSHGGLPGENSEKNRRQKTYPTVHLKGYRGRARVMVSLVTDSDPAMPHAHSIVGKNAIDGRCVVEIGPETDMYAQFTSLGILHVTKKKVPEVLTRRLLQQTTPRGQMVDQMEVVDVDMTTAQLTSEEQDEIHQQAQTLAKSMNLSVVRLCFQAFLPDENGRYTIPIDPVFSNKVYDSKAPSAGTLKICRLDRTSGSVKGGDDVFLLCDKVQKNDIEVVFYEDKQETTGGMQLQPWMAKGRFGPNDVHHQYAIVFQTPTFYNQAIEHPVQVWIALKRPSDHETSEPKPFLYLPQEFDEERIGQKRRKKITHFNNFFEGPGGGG

Another experiment has as its target GST-Hu-p50 (Homo sapiens, UniProt P19838 7-356).

Chain of GST-Hu-p50 (P19838 7-356): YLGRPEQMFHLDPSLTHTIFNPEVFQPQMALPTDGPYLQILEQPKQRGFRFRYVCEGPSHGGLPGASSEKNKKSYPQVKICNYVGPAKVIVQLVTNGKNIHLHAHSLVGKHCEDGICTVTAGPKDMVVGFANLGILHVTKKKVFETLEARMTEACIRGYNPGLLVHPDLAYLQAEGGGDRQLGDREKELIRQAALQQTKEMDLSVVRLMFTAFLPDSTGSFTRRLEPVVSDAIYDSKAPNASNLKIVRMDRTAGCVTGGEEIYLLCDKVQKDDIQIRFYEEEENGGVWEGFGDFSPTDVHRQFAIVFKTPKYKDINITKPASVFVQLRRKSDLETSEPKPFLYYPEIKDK

With “CCGATTAACATCAGGGACTGCCCTGATGTTAATCGGGTCTTGATTCGCTTGACGCTGCTG”, the binding signal with GST-Ap-NF-kB RHD stood at 4.31 z-score; in experiment [1], 4.95 z-score; in experiment [2], 3.06 z-score; with GST-Co-NF-kB, 1.04 z-score; with GST-Dm-Relish it was 4.22 z-score; with GST-Aq-NF-kB, 7.19 z-score. In the experiment with GST-Hu-p50, the binding signal was 4.14 z-score.

Take “CCGATTAACATCAGGGAAGTCCCTGATGTTAATCGGGTCTTGATTCGCTTGACGCTGCTG”: the binding signal with GST-Ap-NF-kB RHD is 9.31 z-score; in experiment [1], 11.7 z-score; in experiment [2], 9.19 z-score; with GST-Co-NF-kB, 1.97 z-score; with GST-Dm-Relish, 10.4 z-score; with GST-Aq-NF-kB, 10.2 z-score. This sequence came in with a binding signal in the experiment with GST-Hu-p50 of 6.58 z-score.

Regarding “CCGATTAACATCACAAAAGTCCCTGATGTTAATCGGGTCTTGATTCGCTTGACGCTGCTG”, the binding signal came to 7.21 z-score in the experiment with GST-Ap-NF-kB RHD; 9.22 z-score in experiment [1]; 9.85 z-score in experiment [2]; 2.27 z-score with GST-Co-NF-kB; 7.55 z-score in the experiment with GST-Dm-Relish; 7.54 z-score with GST-Aq-NF-kB. The same sequence showed a binding signal with GST-Hu-p50 of 6.52 z-score.

Take “CCGATTAACATCAGGGGAAGACCTGATGTTAATCGGGTCTTGATTCGCTTGACGCTGCTG”: the binding signal with GST-Ap-NF-kB RHD came to 5.91 z-score; in experiment [1], 7.98 z-score; in experiment [2], 6.51 z-score; with GST-Co-NF-kB it was 5.23 z-score; with GST-Dm-Relish, 8.75 z-score; with GST-Aq-NF-kB, 7.72 z-score. This sequence also showed a binding signal in the experiment with GST-Hu-p50 of 4.98 z-score.

Consider “CCGATTAACATCAGGGGAGGGACTGATGTTAATCGGGTCTTGATTCGCTTGACGCTGCTG”, for which the binding signal amounted to 4.36 z-score with GST-Ap-NF-kB RHD; 4.69 z-score in experiment [1]; 4.55 z-score in experiment [2]; 2.92 z-score with GST-Co-NF-kB; 3.83 z-score in the experiment with GST-Dm-Relish; 5.21 z-score in the experiment with GST-Aq-NF-kB. In the experiment with GST-Hu-p50, this sequence registered a binding signal of 3.82 z-score.

“CCGATTAACATCAGGGAATCCCATGATGTTAATCGGGTCTTGATTCGCTTGACGCTGCTG”: the binding signal with GST-Ap-NF-kB RHD was 5.36 z-score; in experiment [1], 4.92 z-score; in experiment [2], 4.14 z-score; with GST-Co-NF-kB it was 2.97 z-score; with GST-Dm-Relish it was 10.4 z-score; with GST-Aq-NF-kB, 6.45 z-score. The sequence also showed a binding signal with GST-Hu-p50 of 4.13 z-score.

In the case of “CCGATTAACATCAGGGAATTTTATGATGTTAATCGGGTCTTGATTCGCTTGACGCTGCTG”, the binding signal in the experiment with GST-Ap-NF-kB RHD was 6.12 z-score; in experiment [1], 9.33 z-score; in experiment [2], 8.44 z-score; with GST-Co-NF-kB, 4.82 z-score; with GST-Dm-Relish, 6.83 z-score; with GST-Aq-NF-kB it was 8.16 z-score. The sequence also displayed a binding signal with GST-Hu-p50 of 6.55 z-score.

For “CCGATTAACATCAGGGGATTACCTGATGTTAATCGGGTCTTGATTCGCTTGACGCTGCTG”, the binding signal turned out to be 9.27 z-score in the experiment with GST-Ap-NF-kB RHD; 10.5 z-score in experiment [1]; 9.69 z-score in experiment [2]; 3.93 z-score with GST-Co-NF-kB; 9.7 z-score with GST-Dm-Relish; 9.77 z-score in the experiment with GST-Aq-NF-kB. Further, in the experiment with GST-Hu-p50, the binding signal is 6.76 z-score.

Consider “CCGATTAACATCAAAATTCCCACTGATGTTAATCGGGTCTTGATTCGCTTGACGCTGCTG”, for which the binding signal was determined as 3.89 z-score in the experiment with GST-Ap-NF-kB RHD; 5.68 z-score in experiment [1]; 5.15 z-score in experiment [2]; 4.31 z-score with GST-Co-NF-kB; 5.55 z-score with GST-Dm-Relish; 4.54 z-score with GST-Aq-NF-kB. In the experiment with GST-Hu-p50, this sequence showed a binding signal of 4.27 z-score.

“CCGATTAACATCAAAATCCCCCCTGATGTTAATCGGGTCTTGATTCGCTTGACGCTGCTG”: the binding signal with GST-Ap-NF-kB RHD is 10.4 z-score; in experiment [1], 9.21 z-score; in experiment [2], 10.9 z-score; with GST-Co-NF-kB it was 8.91 z-score; with GST-Dm-Relish, 9.53 z-score; in the experiment with GST-Aq-NF-kB, 8.11 z-score. In the experiment with GST-Hu-p50, this sequence registered a binding signal of 7.61 z-score.

For “CCGATTAACATCAGGACATTCCCTGATGTTAATCGGGTCTTGATTCGCTTGACGCTGCTG”, the binding signal amounted to 2.97 z-score with GST-Ap-NF-kB RHD; 4.82 z-score in experiment [1]; 2.96 z-score in experiment [2]; 1.36 z-score with GST-Co-NF-kB; 3.89 z-score with GST-Dm-Relish; 6.9 z-score with GST-Aq-NF-kB. This sequence showed a binding signal with GST-Hu-p50 of 3.21 z-score.

In the case of “CCGATTAACATCAAATCCCCCCGTGATGTTAATCGGGTCTTGATTCGCTTGACGCTGCTG”, the binding signal in the experiment with GST-Ap-NF-kB RHD came to 8.26 z-score; in experiment [1], 7.22 z-score; in experiment [2], 6.8 z-score; with GST-Co-NF-kB, 7.74 z-score; with GST-Dm-Relish, 8.05 z-score; in the experiment with GST-Aq-NF-kB it was 6.07 z-score. The sequence also showed a binding signal with GST-Hu-p50 of 6.44 z-score.
